This is part of a sample that, as a whole, favours compounds with a hit. Of some 79,000 tested, about 15% had one in any assay. Unmarked numbers belong to inactive results. Active and inactive are the calls of the source. Rule as the data show it: active = growth inhibition above about 70%; inactive = the rest.
Experiment: NCI Yeast Anticancer Drug Screen. Data for the sgs1 strain (AID 173);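 also: 0% = growth of vehicle-only control cultures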
Conditions: S. cerevisiae sgs1 mutant, hits give high values
Method: Growth inhibition of yeast strains with defined genetic alterations is measured as a screen for potential anti-cancer activity. Selected strains with alterations in DNA damage repair or cell cycle control were exposed to compounds and growth inhibition was measured relative to vehicle treated controls. The strain used in this assay is sgs1

For `CCN(CC)CC(=O)c1ccc2cc(Cl)c3ccccc3c2c1`, the growth inhibition (at 1.2 µM) was 25%, the growth inhibition (at 3.7 µM) was 53% and the growth inhibition (at 11.0 µM) was 99% (active). The growth inhibition (at 33.0 µM) was 98% (active) and the growth inhibition (at 100.0 µM) was 98% (active).
For `CCC(=O)C1=C(O)c2cc(OC)ccc2CC1C(=O)OC` (stereo not given), the growth inhibition (at 1.2 µM) was -1%, the growth inhibition (at 3.7 µM) was -1% and the growth inhibition (at 11.0 µM) was 4%. For the same compound, the growth inhibition (at 33.0 µM) was 18% and the growth inhibition (at 100.0 µM) was 37%.
For `Cc1cccc2c1C1c3c(C)cccc3C(CC(=O)O)CC1CC2` (stereo not given), the growth inhibition (at 1.2 µM) was 10%, the growth inhibition (at 3.7 µM) was 75% (active) and the growth inhibition (at 11.0 µM) was 98% (active). The growth inhibition (at 33.0 µM) was 96% (active) and the growth inhibition (at 100.0 µM) was 92% (active).
For `c1ccc(-c2cc(C3CO3)c3ccccc3n2)cc1` (stereo not given), the growth inhibition (at 1.2 µM) was 0%, the growth inhibition (at 3.7 µM) was 1% and the growth inhibition (at 11.0 µM) was 19%. The growth inhibition (at 33.0 µM) was 80% (active) and the growth inhibition (at 100.0 µM) was 98% (active).
Work on `O=S(=O)(NNc1ccccc1)c1ccccc1` yielded a growth inhibition (at 1.2 µM) of -1%, a growth inhibition (at 3.7 µM) of -1% and a growth inhibition (at 11.0 µM) of 6%. For the same compound, the growth inhibition (at 33.0 µM) was 34% and the growth inhibition (at 100.0 µM) was 90% (active).
`COc1ccccc1/C=C\C(=O)C1COCN1` (stereo not given) showed a growth inhibition (at 1.2 µM) of 1%, a growth inhibition (at 3.7 µM) of 2% and a growth inhibition (at 11.0 µM) of 18%. For the same compound, the growth inhibition (at 33.0 µM) was 92% (active) and the growth inhibition (at 100.0 µM) was 99% (active).
In the case of `CC(C)CCC[C@@H](C)[C@H]1CC[C@H]2[C@@H]3CC[C@H]4C[C@H](N)CC[C@]4(C)[C@H]3CC[C@]12C`, the growth inhibition (at 1.2 µM) is reported as -3%, the growth inhibition (at 3.7 µM) is reported as -22% and the growth inhibition (at 11.0 µM) is reported as 6%. It also gave a growth inhibition (at 33.0 µM) of 6% and a growth inhibition (at 100.0 µM) of 13%.
For `CC1=NN(C(=O)c2ccccc2O)C(=O)/C1=C/c1ccco1`, the growth inhibition (at 1.2 µM) was 7%, the growth inhibition (at 3.7 µM) was 44% and the growth inhibition (at 11.0 µM) was 67%. The growth inhibition (at 33.0 µM) was 85% (active) and the growth inhibition (at 100.0 µM) was 92% (active).

Source: PubChem BioAssay (NCI)
